From the supplement of paper PMC10338343
± gives the standard deviation.

system: MILI (PIWIL2) piRISC loaded with L1MC piRNA (26 nt); assay: pre-steady-state target cleavage rate (min^-1); guide: L1MC piRNA 5'p-UAACUAAAUACUAUGCAAGCUGUAGG; MIWI and MILI are mouse PIWI proteins and EfPiwi is from a freshwater sponge; tags in brackets are library labels; higher = faster piRNA-guided slicing of the target; details: auxiliary factor: 500 nM mouse GTSF1
Summary of the method: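 Cleave-'n-Seq used a transcribed, DNA-blocked target RNA library at 0.1 nM and active affinity-purified piRISC with one synthetic guide at 1 nM, with or without 500 nM GTSF1 partner protein, in HEPES–potassium acetate buffer at 33 °C for 0–8 or 0–960 min. Uncleaved targets were sequenced and normalised to depth and to weakly complementary targets, and three trials were pooled with k3 capped at 0.0001 min^-1. The pre-steady-state cleavage rate was estimated by a burst-and-steady-state fit.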

UCCUGGAUGUCCUUGCAAAGUAAUUAGUUA and UCCUGGAUGUCGAUGCAUAGUACUUUAGUUA are within error of each other in “pre-steady-state target cleavage rate” value: 0.018 ± 0.0064 for the first, 0.0153 ± 0.0039 for the second.

Compared with UCCUGGAUGUCGAAGCAUAGUAUUUUGUUA, UCCUGGUACACCUUGCAUUGUAUUUAGUUA is higher in “pre-steady-state target cleavage rate” value: 0.0221 ± 0.0061 for the first, 0.15 ± 0.041 for the second.

Going from UCCUGGAUCAGCUUGCAAAGUAUAUAGUUA to UCCUGGAACACGCUUGCAUAGUAUUUAGUUA, the “pre-steady-state target cleavage rate” value rises from 0.104 ± 0.012 to 0.249 ± 0.025.

UCCUGGUACAGACUUGCAUAGUAUUUAGUUA and UCCUGGUACAGGAAGCAUAGUAUUUAGUAA are within error of each other in “pre-steady-state target cleavage rate” value: 0.228 ± 0.042 for the first, 0.167 ± 0.023 for the second.

First: UCCUGGAUCCAGCUUGCAUAGUAUUUAGUUA
Second: UCCUGGAACAGCUUGCUUAGUAUUUACUUA
The “pre-steady-state target cleavage rate” value of the first is higher: 0.3 ± 0.017 for the first, 0.187 ± 0.032 for the second.

UCCUGGAUCAGCUUGCUUUGUAUUUAGUUA and UCCUGGAUGAGCAUGCUUAGUAUUUAGUUA are within error of each other in “pre-steady-state target cleavage rate” value: 0.11 ± 0.015 for the first, 0.115 ± 0.011 for the second.

UCCUGGAUGUGCUUGGAUAGUAAUUAGUUA and UCCUCGUACAGCUUGCAUAGUUUUUAGUUA are within error of each other in “pre-steady-state target cleavage rate” value: 0.0687 ± 0.014 for the first, 0.0651 ± 0.008 for the second.

Compared with UCCUGGAACAGCUUGGUAAGUAUUUAGUAA, UCCUGGAUGUGCUACCAUAGUAUUUAGUUA is lower in “pre-steady-state target cleavage rate” value: 0.11 ± 0.017 for the first, 0.0577 ± 0.0094 for the second.

Going from UCCUGGAUGUCGAUGCAUAGUAUUAUAGUUA to UCCUGGAUGAGCUUGGAUAGUUUUUAGUUA, the “pre-steady-state target cleavage rate” value falls from 0.123 ± 0.021 to 0.0261 ± 0.0072.

First: UCCUGGAUGAGCUUGAAUAGUAUUUAGUUA
Second: UCCUGGAUGUGCUAGCAUAGUAAUUAGUUA
The “pre-steady-state target cleavage rate” value of the first is higher: 0.216 ± 0.011 for the first, 0.0614 ± 0.011 for the second.

First: UCCUGGAUGUCCUUGCAUAGUAGUUUAGUUA
Second: UCCUGGAUGUCGUUGUAUAGUAUUUAGUUA
The “pre-steady-state target cleavage rate” value of the first is lower: 0.0394 ± 0.014 for the first, 0.151 ± 0.017 for the second.

First: UCCUGGAUGUCGUUGCAUAGUAUUUAGUGA
Second: UCCUGGAUCAGCUUGCAUAGAUAUUUAGUUA
The “pre-steady-state target cleavage rate” value of the first is higher: 0.193 ± 0.034 for the first, 0.0135 ± 0.004 for the second.

Going from UCCUGGAUCAGCUUGCAAAGUAUUUUGUUA to UCCUCCUACAGCUUGGAUUGUAUUUAGUUA, the “pre-steady-state target cleavage rate” value rises from 0.1 ± 0.018 to 0.165 ± 0.015.

First: UCCUGCUACAGCUUGCAUAGUACUUUAGUUA
Second: UCCUGGAUGUCCUUGCUUUGUAUUUAGUUA
The “pre-steady-state target cleavage rate” value of the first is higher: 0.194 ± 0.025 for the first, 0.00984 ± 0.0041 for the second.

Compared with UCCUGGAUGUGCUUGCAUUGUAUUAAGUUA, UCCUGGAUCAGCAAGCAUAGUAUUUAGUAA is higher in “pre-steady-state target cleavage rate” value: 0.0663 ± 0.014 for the first, 0.196 ± 0.016 for the second.

First: UCCUGGAUGAGCUUGCUAUGUAUUUAGUUA
Second: UCCUGGAUGUGCUUGCACAGUAUUUAGUUA
The “pre-steady-state target cleavage rate” value of the first is lower: 0.00711 ± 0.0026 for the first, 0.13 ± 0.01 for the second.

Going from UCCUGGAUCAGCUUGCAUAGUUUUUAGUUA to UCCUGGAACAAGCUUGCAUAGUAUUUAGUUA, the “pre-steady-state target cleavage rate” value rises from 0.0479 ± 0.0086 to 0.224 ± 0.012.

UCCUGGAUGUCGUUGCAUAGUAUUUAGUCUA and UCCUGGAUGUCGUUGCGUAGUAUUUAGUUA are within error of each other in “pre-steady-state target cleavage rate” value: 0.013 ± 0.0062 for the first, 0.0164 ± 0.0059 for the second.

First: UCCUGGAUGUCCUUGCAUAUUAUUUAGUUA
Second: UCCUGGAUGUCGAAGCAUAGUAAUUUAGUUA
The “pre-steady-state target cleavage rate” value of the first is higher: 0.038 ± 0.011 for the first, 0.0148 ± 0.0051 for the second.

First: UCCUGGUACAGCUUGGUAAGUAUUUAGUUA
Second: UCCUGGAUGUGGUUGCAUAGUAUUUUGUUA
The “pre-steady-state target cleavage rate” value of the first is higher: 0.113 ± 0.018 for the first, 0.0586 ± 0.023 for the second.
